Inconclusive results are not listed. A call without a number means that no potency is given here. A number with no mark means an inactive call. Active and inactive are the calls of the source. The call rests on the fitted dose curve; in most records, active means well fitted inhibition curve with a large enough effect; inconclusive means small, poorly fitted or top-dose-only effect; inactive means flat fitted curve, though single readings scatter.

For the experiment, the target named is Calcium and integrin-binding protein 1 (Homo sapiens) (UniProt Q99828). In words: Primary qHTS for Identification of Calcium Integrin Binding Protein 1 (CIB1) Competitor (AID 1508620). Further: top concentration of the series differs between compounds. The following applies: CIB1-GST / FITC-alphaIIb peptide fluorescence polarization; series mostly up to 57.7 µM. In short, it runs like this: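 Fluorescence polarization competition: GST-tagged CIB1 (1 uM final) preincubated with compound 15 min at room temperature, then FITC-labelled alphaIIb peptide (100 nM final) added. After 15 min at room temperature, polarization read at Ex 480/Em 540.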
Sequence of Calcium and integrin-binding protein 1 (Homo sapiens) (Q99828 whole entry, looked up): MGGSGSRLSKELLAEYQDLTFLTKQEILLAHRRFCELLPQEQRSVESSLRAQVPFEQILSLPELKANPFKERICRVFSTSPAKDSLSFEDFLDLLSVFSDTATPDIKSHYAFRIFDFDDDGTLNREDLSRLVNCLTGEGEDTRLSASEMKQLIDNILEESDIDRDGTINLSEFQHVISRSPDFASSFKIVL
A general note: In qHTS, concentration-response curves come from the screen itself.
On to `CC1OC(OC2C(O)C(C(=O)O)OC(OC3CCC4(C)C(CCC5(C)C4C=CC4=C6CC(C)(C)CC(O)C6(C)CCC45C)C3(C)C)C2OC2OCC(O)C(O)C2O)C(O)C(O)C1O` (centres undefined), for which the Potency entry is “inactive”. On the same count and under the same terms, with `CC(=O)C1CCC2(C)C3=C(CCC12C)C1(C)CCC(=O)C(C)(C)C1CC3` (centres undefined) the entry was “inactive”.

Turning to `O=C(OCc1cccc(O)c1O[C@@H]1O[C@H](CO)[C@@H](O)[C@H](O)[C@H]1O)C1(O)C(=O)C2C=CC1C1C=CC(=O)C(O)(C(=O)OCc3cccc(O)c3O[C@@H]3O[C@H](CO)[C@@H](O)[C@H](O)[C@H]3O)C21` (some centres undefined), the Potency entry was “inactive”.

As to `CC(C)CC1(C(=O)OCc2ccc(O[C@@H]3O[C@H](CO)[C@@H](O)[C@H](O)[C@H]3O)cc2)CC(=O)OC(C(=O)O)CC(=O)OCC2OC(O1)C(OC(=O)/C=C/c1ccc(O)cc1)C(O)C2O` (some centres undefined), the Potency result is “inactive”. With `COC1(CC(C)C)NC(=O)C(O)(Cc2ccccc2)NC1=O` (centres undefined), the Potency result was “inactive”. As to `C=C(C)C(C)C1OC23CC4(CO2)C(CCC2C5(C)CCC(OC6OCC(O)C(OC7OC(CO)C(O)C(OC8OCC(O)C(O)C8O)C7O)C6OC6OC(CO)C(O)C6O)C(C)(C)C5CCC24C)C3C(C)(O)C1OC(C)=O` (centres undefined), the Potency result is “inactive”. On the same count and under the same terms, with `C=Cc1cc(O)cc2nc(-c3ccc(O)c(F)c3)oc12` the entry was “inactive”; with `O=C1NC(=Nc2ccccc2F)S/C1=C\c1ccc(C(=O)O)cc1`, “inactive”. Turning to `CC1(C)CC2C3=CCC4C5(C)CCC(OC6OC(C(=O)O)C(O)C(O)C6OC6OC(CO)C(O)C(O)C6OC6OC(CO)C(O)C(O)C6O)C(C)(CO)C5CCC4(C)C3(C)CCC2(C)C(OC2OCC(O)C(OC3OC(CO)C(O)C(O)C3O)C2O)C1O` (centres undefined), the activity change, negative = inhibition was -16.4% [at 12.4 µM].

These data come from PubChem BioAssay (NCATS).
